± gives the standard deviation of the averaged measurements. Targets with the largest changes are over-represented here; the source holds about 5,400 in all.
Molecular target: T1, ACLY (UniProt P53396)
T1 sequence (whole entry): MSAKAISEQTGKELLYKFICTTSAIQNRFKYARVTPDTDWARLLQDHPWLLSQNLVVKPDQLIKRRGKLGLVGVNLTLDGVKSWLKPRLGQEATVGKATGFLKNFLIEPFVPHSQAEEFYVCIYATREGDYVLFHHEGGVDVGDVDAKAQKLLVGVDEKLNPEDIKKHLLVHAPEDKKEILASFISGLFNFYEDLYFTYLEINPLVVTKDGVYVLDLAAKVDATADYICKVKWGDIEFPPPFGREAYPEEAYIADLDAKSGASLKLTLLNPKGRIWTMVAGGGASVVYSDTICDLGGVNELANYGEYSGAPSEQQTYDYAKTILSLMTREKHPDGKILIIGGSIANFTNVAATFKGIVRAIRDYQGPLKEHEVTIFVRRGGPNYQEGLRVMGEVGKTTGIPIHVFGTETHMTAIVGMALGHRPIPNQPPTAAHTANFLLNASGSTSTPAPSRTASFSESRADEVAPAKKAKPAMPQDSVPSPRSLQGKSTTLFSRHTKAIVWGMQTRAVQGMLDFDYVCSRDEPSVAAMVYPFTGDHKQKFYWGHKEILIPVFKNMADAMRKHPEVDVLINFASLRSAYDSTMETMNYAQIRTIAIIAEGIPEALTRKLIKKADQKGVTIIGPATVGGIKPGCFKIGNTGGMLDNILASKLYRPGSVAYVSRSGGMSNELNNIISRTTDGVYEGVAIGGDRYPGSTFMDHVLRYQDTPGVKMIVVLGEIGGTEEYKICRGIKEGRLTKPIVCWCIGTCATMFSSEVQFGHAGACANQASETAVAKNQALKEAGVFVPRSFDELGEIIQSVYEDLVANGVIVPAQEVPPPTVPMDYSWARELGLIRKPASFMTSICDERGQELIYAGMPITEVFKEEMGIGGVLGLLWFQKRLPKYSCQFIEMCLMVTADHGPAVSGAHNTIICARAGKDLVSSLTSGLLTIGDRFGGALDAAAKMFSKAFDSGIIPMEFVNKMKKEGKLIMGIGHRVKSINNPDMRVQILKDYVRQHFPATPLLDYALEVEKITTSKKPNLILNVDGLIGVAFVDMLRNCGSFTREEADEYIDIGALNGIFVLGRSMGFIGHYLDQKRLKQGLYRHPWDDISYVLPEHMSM
Test: NP40-soluble protein abundance relative to vehicle (solubility fold change) (ratio); higher = more soluble protein in presence of GTP
Description: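 Solubility proteome profiling in Jurkat crude lysate. Lysate was treated with Mg-GTP (0.1-10 mM) for 10 min at room temperature and 3 min at 37 °C, then solubilised with 0.8% NP40 and benzonase, followed by ultracentrifugation. Proteins were quantified by TMT10 LC-MS/MS; the value is the NP40-soluble abundance relative to the NP40-processed vehicle, from 3 independent experiments.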

## Nc1nc2c(ncn2[C@@H]2O[C@H](COP(=O)(O)OP(=O)(O)OP(=O)(O)O)[C@@H](O)[C@H]2O)c(=O)[nH]1 [guanosine triphosphate]
concentration: 0.1mM
  NP40-soluble protein abundance: 1.06 ± 0.044
concentration: 0.5mM
  NP40-soluble protein abundance: 1.08 ± 0.088
concentration: 1mM
  NP40-soluble protein abundance: 0.972 ± 0.084
concentration: 2mM
  NP40-soluble protein abundance: 0.968 ± 0.11
concentration: 4mM
  NP40-soluble protein abundance: 0.991 ± 0.084
concentration: 6mM
  NP40-soluble protein abundance: 0.963 ± 0.11
concentration: 8mM
  NP40-soluble protein abundance: 0.97 ± 0.065
concentration: 10mM
  NP40-soluble protein abundance: 0.906 ± 0.07
